Records with an inconclusive call do not appear. Entries that show only a call come without a potency. Activity calls are given as the source filed them. Calls follow the shape of the dose curve; as a rule, active = well fitted inhibition curve with a large enough effect; inconclusive = small, poorly fitted or top-dose-only effect; inactive = no such curve, though single readings can be large or run the other way.
test: NS1 protein of Zika virus - qHTS assay to identify small molecule inhibitors in human HEK 293 cells (AID 1347053); conditions: HEK293 ZIKV MR766 infection, NS1 TR-FRET, 24 h; series mostly up to 46.1 µM; also: nearly all actives have a fitted effect of over 55% in size
Summary of the method: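 Following 20 h seeding, HEK 293 cells took compound, then 1 h later ZIKV MR766 (MOI = 0.5). Incubation ran 24 h at 37 C before TR-FRET detection of NS1; a drop in signal indicates inhibition.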

Compound | Potency
CC(C(=O)O)c1ccc2c(c1)CC(=O)c1ccccc1S2 (configuration not stated) | inactive
CCCOc1ccc(C(=O)OCCN(CC)CC)cc1N | inactive
N[C@@H](C(=O)N[C@@H]1C(=O)N2C(C(=O)O)=C(Cl)CS[C@H]12)c1ccccc1 | inactive
CC(C)OC(=O)C(C(=O)OC(C)C)=C1SC=CS1 | inactive
COc1nc(N)nc2c1ncn2[C@@H]1O[C@H](CO)[C@@H](O)[C@@H]1O | inactive
CCOc1cc(N)c(Cl)cc1C(=O)NCC1CN(Cc2ccc(F)cc2)CCO1 (configuration not stated) | inactive
CN1CCN(c2c(F)cc3c(=O)c(C(=O)O)cn4c3c2OCN4C)CC1 | inactive
CN1CCN(c2c(F)cc3c(=O)c(C(=O)O)cn(CCF)c3c2F)CC1 | inactive
COc1ccc(-c2ccc3cc(C(=O)O)ccc3c2)cc1C12CC3CC(CC(C3)C1)C2 | inactive
NCCCC(O)(P(=O)(O)O)P(=O)(O)O | inactive
CCn1cc(C(=O)O)c(=O)c2cc(F)c(N3CCN(C)CC3)cc21 | inactive
CO[C@@H]1[C@@H](OC(N)=O)[C@@H](O)[C@H](Oc2ccc3c(O)c(NC(=O)c4ccc(O)c(CC=C(C)C)c4)c(=O)oc3c2C)OC1(C)C | inactive
Cc1c(-c2ccc(O)cc2)n(Cc2ccc(OCCN3CCCCCC3)cc2)c2ccc(O)cc12 | inactive
CCC(C)(C)c1ccc(CC(C)CN2C[C@@H](C)O[C@@H](C)C2)cc1 (some centres not stated) | inactive
O=C(O)c1ccc(-n2nc(-c3ccccc3O)nc2-c2ccccc2O)cc1 | inactive
CC(=O)CC(c1ccccc1)c1c(O)c2ccccc2oc1=O (configuration not stated) | inactive
NNC(=O)c1ccncc1 | inactive
